The text below walks through data of PubChem BioAssay (NCI).

About 83,000 compounds went through this panel and 20% of them were active in at least one assay; those are over-represented in the sample as a whole.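 Growth was measured after 48 h exposure to one concentration of compound in 96-well plates. Values under 10 count as active.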 A number with no mark means an inactive call. Activity calls are given as the source filed them.

Test systems include DU-145 prostate; K-562 leukemia; MALME-3M melanoma; MDA-MB-231 breast; RXF 393 renal; SF-268 CNS; SF-295 CNS; SF-539 CNS; UACC-257 melanoma; HCT-15 colon; HT29 colon; SNB-75 CNS; SNB-19 CNS; U251 CNS; PC-3 prostate; SK-MEL-5 melanoma; UACC-62 melanoma; LOX IMVI melanoma; SK-MEL-28 melanoma.
What all share (experiment): NCI-60 one-dose screen, 48 h (100 = growth as untreated, 0 = no growth, -100 = all killed)
Common to all, as to details: 10 µM unless noted

On to `CCCCCCCCCCCCCCCCCC1=NCCN1C(=O)OCCO`, for which the growth was -3.11% (active) with DU-145 prostate; 1.39% (active) with K-562 leukemia; 94% with MALME-3M melanoma; -25.6% (active) with MDA-MB-231 breast; 49.8% in the experiment on RXF 393 renal; 31.4% in the experiment with SF-268 CNS. The growth in the experiment with SF-295 CNS was 23.3%; with SF-539 CNS, -25.7% (active); in the experiment with UACC-257 melanoma, 62.9%; in the experiment on HCT-15 colon, -8.42% (active); in the experiment on HT29 colon, -47.6% (active); in the experiment on SNB-75 CNS, 45.1%. The growth with SNB-19 CNS was 75.9%; with U251 CNS it was -46% (active); in the experiment on PC-3 prostate, 28.4%; with SK-MEL-5 melanoma, 80.3%; in the experiment with UACC-62 melanoma, 59.6%; with LOX IMVI melanoma it was 27.8%. Besides, the growth in the experiment with SK-MEL-28 melanoma is 61.3%.

`CO[C@H]1/C=C/O[C@@]2(C)Oc3c(C)c(O)c4c(c3C2=O)C(=O)C(/C=N/N(c2ccccc2)c2ccccc2)=C(NC(=O)/C(C)=C\C=C\[C@H](C)[C@H](O)[C@@H](C)[C@@H](O)[C@@H](C)[C@H](OC(C)=O)[C@@H]1C)C4=O`: the growth with DU-145 prostate is 12.9%; in the experiment on K-562 leukemia, 7.47% (active); with MALME-3M melanoma it was -43.9% (active); in the experiment with MDA-MB-231 breast, -40.1% (active); in the experiment with RXF 393 renal, -61.9% (active); in the experiment on SF-268 CNS, 14.9%. Besides, the growth was -72.3% (active) with SF-295 CNS; -69.8% (active) in the experiment with SF-539 CNS; -22.5% (active) with UACC-257 melanoma; -20.3% (active) with HCT-15 colon; -12.7% (active) with HT29 colon; 19.6% with SNB-75 CNS. In addition, the growth in the experiment on SNB-19 CNS was 19.1%; with U251 CNS, -72.7% (active); in the experiment on PC-3 prostate, -2.79% (active); in the experiment on SK-MEL-5 melanoma, -88.2% (active); with UACC-62 melanoma, -71.1% (active); in the experiment on LOX IMVI melanoma, -81.1% (active). Further, the growth in the experiment on SK-MEL-28 melanoma is -58.3% (active).

As for `Clc1ccc(-c2cn(-c3ccccc3)c(-c3ccccc3)n2)cc1`, the growth in the experiment on DU-145 prostate is 93.9%; in the experiment with K-562 leukemia it was 18.4%; in the experiment with MALME-3M melanoma, 111%; in the experiment with MDA-MB-231 breast, 98.9%; in the experiment on RXF 393 renal it was 132%; in the experiment on SF-268 CNS it was 96.9%. Besides, the growth in the experiment with SF-295 CNS is 98.8%; in the experiment on SF-539 CNS, 102%; with UACC-257 melanoma, 173%; in the experiment on HCT-15 colon, 79.4%; with HT29 colon, 85.3%; in the experiment on SNB-75 CNS it was 87.7%. The growth was 79.1% in the experiment with SNB-19 CNS; 78.2% in the experiment with U251 CNS; 59.4% in the experiment with PC-3 prostate; 85.9% in the experiment on SK-MEL-5 melanoma; 92.2% with UACC-62 melanoma; 95.8% in the experiment on LOX IMVI melanoma. Also, the growth in the experiment on SK-MEL-28 melanoma is 93.8%.

For the compound `O=C(O)c1ccccc1C(=O)Nc1ccc(Cl)cc1`, the growth is 103% in the experiment with DU-145 prostate; 68.6% in the experiment with K-562 leukemia; 109% with MALME-3M melanoma; 104% in the experiment on MDA-MB-231 breast; 128% with RXF 393 renal; 94.5% with SF-268 CNS. Also, the growth with SF-295 CNS was 101%; in the experiment with SF-539 CNS it was 98.6%; in the experiment on UACC-257 melanoma, 78.3%; in the experiment on HCT-15 colon it was 98.5%; in the experiment on HT29 colon it was 104%; in the experiment on SNB-75 CNS it was 95.8%. For the same compound, the growth in the experiment with SNB-19 CNS was 102%; with U251 CNS it was 89.9%; with PC-3 prostate, 96.6%; in the experiment with SK-MEL-5 melanoma, 93.9%; with UACC-62 melanoma it was 48.8%; in the experiment on LOX IMVI melanoma, 63.8%. In the experiment on SK-MEL-28 melanoma, the growth is 96.7%.

`Cc1cc2c(F)c(Oc3ncnc(Nc4ccc(N5C[C@@H](C)N[C@@H](C)C5)cc4)c3C#N)cc(F)c2[nH]1`: the growth in the experiment with DU-145 prostate is 38.9%; with K-562 leukemia, -40.4% (active); in the experiment on MALME-3M melanoma, 75%; in the experiment on MDA-MB-231 breast, -0.722% (active); in the experiment on RXF 393 renal, -25.7% (active); in the experiment with SF-268 CNS, 29.3%. Moreover, the growth in the experiment on SF-295 CNS was 17.4%; with SF-539 CNS it was -78.7% (active); with UACC-257 melanoma, 65.9%; in the experiment with HCT-15 colon, 0.331% (active); with HT29 colon, -47.6% (active); in the experiment with SNB-75 CNS, -28.2% (active). The growth in the experiment with SNB-19 CNS was 37.4%; in the experiment with U251 CNS it was 11.2%; with PC-3 prostate, 42.4%; in the experiment with SK-MEL-5 melanoma, 21.7%; in the experiment on LOX IMVI melanoma it was -60.5% (active); with SK-MEL-28 melanoma, -63.6% (active).

As to `COc1ccc(-c2cc(-c3ccc(Nc4nc(Nc5ccccc5)nc(Nc5ccc(Cl)cc5)n4)cc3)nc(N)n2)cc1`, the growth with DU-145 prostate was 100%; in the experiment with K-562 leukemia it was 23.7%; in the experiment with MALME-3M melanoma, 79.2%; with MDA-MB-231 breast it was 49%; in the experiment on RXF 393 renal it was 75.6%; with SF-268 CNS it was 75.8%. Moreover, the growth with SF-295 CNS is 64.1%; in the experiment on SF-539 CNS it was 76.9%; with UACC-257 melanoma it was 77.1%; in the experiment with HCT-15 colon, 76.6%; in the experiment with HT29 colon, 52%; in the experiment with SNB-75 CNS it was 55.6%. In addition, the growth is 68.7% with SNB-19 CNS; 24.7% in the experiment on U251 CNS; 60.7% with SK-MEL-5 melanoma; 58.8% in the experiment on UACC-62 melanoma; 55% in the experiment with LOX IMVI melanoma; 84.8% in the experiment on SK-MEL-28 melanoma.

As to `Cc1nc2ccccc2c(/C=C/c2ccc(Cl)cc2)c1C(=O)/C=C/c1ccc(Cl)cc1`, the growth with DU-145 prostate was -70.5% (active); in the experiment with K-562 leukemia, 2% (active); in the experiment on MALME-3M melanoma, -54.1% (active); in the experiment with MDA-MB-231 breast, -34.1% (active); in the experiment with RXF 393 renal, -72.4% (active); in the experiment with SF-268 CNS, 25.8%. In addition, the growth in the experiment on SF-295 CNS was -65.6% (active); in the experiment with SF-539 CNS, -88.4% (active); in the experiment with UACC-257 melanoma, -17.2% (active); in the experiment on HCT-15 colon it was -31.3% (active); with HT29 colon, 3.75% (active); with SNB-75 CNS, 81.5%. The growth with SNB-19 CNS was -48.2% (active); in the experiment with U251 CNS it was -71.6% (active); in the experiment on PC-3 prostate, -18% (active); with SK-MEL-5 melanoma, -71.7% (active); in the experiment on UACC-62 melanoma, -42.9% (active); with LOX IMVI melanoma it was -93.8% (active). In addition, the growth in the experiment with SK-MEL-28 melanoma is -66.6% (active).
